# Data from PubChem BioAssay.
# Active and inactive are the calls of the source. Cut-off read from the data, not from the text of the source: active = fold change permeability below about 0.7 or above about 1.3; inactive = in between. Positions of bridges follow the written chain, without caps; N, C: chain ends. Non-standard residues stand in square brackets, D forms with d. Residues, ends and D or L forms follow the SMILES beside them. hArg = N=C(N)NCCCC[CH](N)C(=O)O; Mpa = O=C(O)CCS
# Assay: compounds altering in vitro BBB leakiness – cell-based, FITC-avidin fluorescence, HTS, primary screen (AID 1963498); note: test concentration not given here
# Conditions: brain endothelial barrier, actives lie on both sides
row,SMILES,fold change permeability
1,CC(C)(C)c1ccc(C(=O)CCCN2CCC(OC(c3ccccc3)c3ccccc3)CC2)cc1,1.6 (active)
2,O=C1CCC(N2C(=O)c3ccccc3C2=O)C(=O)N1 (stereo not given),1.6 (active)
3,C[C@]12CC[C@@H]3c4ccc(O)cc4CC[C@H]3[C@@H]1[C@@H](O)[C@@H](O)[C@@H]2O,0.8 (inactive)
4,COc1cc(/C=C(\C#N)C(=O)Nc2nnc(C(F)(F)F)s2)ccc1OCc1ccc(C(F)(F)F)cc1C(F)(F)F,1.5 (active)
5,NC(N)=NCCC[C@H](N)C(=O)O,1.1 (inactive)
6,O=C(Nc1ccccc1)c1cc([N+](=O)[O-])ccc1Cl,1.5 (active)
7,CC(C)Cc1ccc([C@H](C)C(=O)O)cc1,2.3 (active)
8,CC1(C)SCCN(S(=O)(=O)c2ccc(OCC#CCO)cc2)[C@H]1C(=O)NO,1.1 (inactive)
9,NC(N)=NCCCCN=C(N)N,1.2 (inactive)
10,COc1ccc(CC(C)NCC(O)c2ccc(O)c(NC=O)c2)cc1 (stereo not given),0.9 (inactive)
11,Cc1nc2n(c(=O)c1CCN1CCC(c3noc4cc(F)ccc34)CC1)CCCC2O (stereo not given),1 (inactive)
12,CCCNC(=O)Nc1ccc(Oc2ncnc3cc(OC)c(OC)cc23)cc1Cl,1.1 (inactive)
13,C[C@@H](CN1CCC(Cc2ccccc2)CC1)[C@@H](O)c1ccc(O)cc1,1.3 (active)
14,c1ccc(-c2ccccn2)nc1,1 (inactive)
15,O=c1[nH]c2cc([N+](=O)[O-])c([N+](=O)[O-])cc2[nH]c1=O,1.2 (inactive)
16,Cc1ccc(-n2sc(=O)n(Cc3ccc(F)cc3)c2=O)cc1,1.1 (inactive)
17,CC(C)C[C@H](C(=O)O)c1cc(-c2ccc(C(F)(F)F)cc2)cc(-c2ccc(C(F)(F)F)cc2)c1,0.9 (inactive)
18,OC1(c2ccc(Cl)cc2)CCN(Cc2c[nH]c3ccccc23)CC1,1.4 (active)
19,O=C(S)S,1.4 (active)
20,NNCCc1ccccc1,1.1 (inactive)

row,SMILES,fold change permeability
1,CN1Cc2sccc2C(c2ccc(O)c(O)c2)C1 (stereo not given),1 (inactive)
2,NC(=O)C1CSSCCC(=O)NC(CCCCN=C(N)N)C(=O)NCC(=O)NC(CC(=O)O)C(=O)NC(Cc2c[nH]c3ccccc23)C(=O)N2CCCC2C(=O)N1 (stereo not given) ([Mpa][hArg]GDWPC-NH2; disulfide 1-7; configuration not given here),0.9 (inactive)
3,CC[C@@]1(O)C(=O)OCc2c1cc1n(c2=O)Cc2cc3c(CN(C)C)c(O)ccc3nc2-1,1 (inactive)
4,CC(N)(Cc1ccc(O)c(O)c1)C(=O)O (stereo not given),0.9 (inactive)
5,CC(C)=CCc1cc2c(cc1O)oc(=O)c1c3ccc(O)cc3oc21,1.4 (active)
6,CC(=O)NNC(=O)N1Cc2ccccc2Oc2ccc(Cl)cc21,0.7 (active)
7,N=C(N)c1ccc(-c2ccc(-c3ccc(C(=N)N)cc3)o2)cc1,1.5 (active)
8,COc1ccc2c(c1)c(CC(=O)O)c(C)n2C(=O)c1ccc(Cl)cc1,1.7 (active)
9,Clc1ccc(Cn2c(CN3CCCC3)nc3ccccc32)cc1,1.2 (inactive)
10,NC1C=CC=C(C(=O)O)C1 (stereo not given),0.9 (inactive)
11,Cn1cc(C2=C(c3ccc(Cl)cc3Cl)C(=O)NC2=O)c2ccccc21,3.6 (active)
12,C1CCc2nnnn2CC1,1.3 (active)
13,NC(N)=S,1.3 (active)
14,CCCCCCCC/C=C\CCCCCCCC(=O)NCCO,1.2 (inactive)
15,CN1CCN(CCCN2c3ccccc3Sc3ccc(Cl)cc32)CC1,1 (inactive)
16,COc1ccc(Cl)cc1C(=O)NCCc1ccc(S(=O)(=O)NC(=O)NC2CCCCC2)cc1,0.7 (active)
17,CC(=O)CCCCn1c(=O)c2c(ncn2C)n(C)c1=O,1 (inactive)
18,COc1ccc(-c2ccc(N)[n+](CCCC(=O)O)n2)cc1,0.8 (inactive)
19,O=C(O)/C=C\C(=O)Nc1ccc(Oc2cccc(Oc3ccc(NC(=O)/C=C\C(=O)O)cc3)c2)cc1,0.9 (inactive)
20,N[C@@H](C(=O)N[C@@H]1C(=O)N2C(C(=O)O)=C(Cl)CS[C@H]12)c1ccccc1,0.9 (inactive)
